Results: PubChem BioAssay (NCATS)
“And” between values parts separate entries of the source, which are not always exact repeats. Equal values may be shown once. Inconclusive results are not listed. A call without a number means that no potency is given here. Values without a mark were called inactive. The source made the active and inactive calls. Calls follow the shape of the dose curve; as a rule, active = well fitted inhibition curve with a large enough effect; inconclusive = small, poorly fitted or top-dose-only effect; inactive = flat fitted curve, though single readings scatter.

Legend:
[1] = tested on: CRL-7250; test: Cytotoxic Profiling of Annotated Libraries Using Quantitative High-Throughput Screening (AID 1296008); settings: Five cell lines viability, CellTiter-Glo ATP luminescence, 48-72 h; max response: active compounds read low; also: potency is read from the fitted curve at half-maximal effect
Method in brief: (§1)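 Compounds were pin-transferred onto cells and incubated 48 or 72 hr at 37 degree Celsius, 95% humidity. CellTiter-Glo was added, plates sat 10 min at room temperature, then ATP-coupled luminescence was imaged as the viability read-out.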

[2] = tested on: HEK293; test: as above; settings: Five cell lines viability, CellTiter-Glo ATP luminescence, 48-72 h; max response: active compounds read low
Method in brief: as §1

[3] = tested on: HaCat; test: as above; settings: Five cell lines viability, CellTiter-Glo ATP luminescence, 48-72 h; max response: active compounds read low
Method in brief: as §1

[4] = tested on: KB-3-1; test: as above; settings: Five cell lines viability, CellTiter-Glo ATP luminescence, 48-72 h; max response: active compounds read low
Method in brief: as §1

[5] = tested on: NIH3T3; test: as above; settings: Five cell lines viability, CellTiter-Glo ATP luminescence, 48-72 h; max response: active compounds read low
Method in brief: as §1

[6] = tested on: HACAT; test: qHTS assay to identify novel small-molecules to repurpose for Merkel cell carcinoma treatment (AID 1296009); settings: MCC and control cell lines, CellTiter-Glo viability, 72 h
Method in brief: (§2)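 qHTS format: cells treated with library compounds in DMSO across 8 (NPC) or 11 (MIPE) concentrations. Readout after 72 hr at 37 degree celsius was CellTiter-Glo luminescence.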

[7] = tested on: HEK293T; test: as above; settings: MCC and control cell lines, CellTiter-Glo viability, 72 h; series mostly up to 44.8 µM
Method in brief: as §2

[8] = at 44.8 µM (top of the series) unless noted
Also: nearly all actives have a fitted effect of over 60% in size.

Row | Compound | max response [1] | outcome [2] | outcome [3] | outcome [4] | outcome [5] | outcome [6, 8] | Potency [7] | outcome [1] | max response [5] | outcome ([6]; at 17.4 µM (top of the series)) | outcome ([6]; at 44.8 µM (top of the series)) | max response [4] | Potency [1] | outcome [7]
1 | C[C@@H]1O[C@@H](O[C@H]2[C@H](OC(C#N)c3ccc(O)cc3)O[C@H](CO)[C@@H](O)[C@@H]2O)[C@H](O)[C@H](O)[C@H]1O (stereo partly specified) | -7.05% | inactive | inactive | inactive | inactive | inactive [at 17.4 µM] | inactive | – | – | – | – | – | – | –
2 | CO[C@@H]1COCC[C@@H]1N[C@@H]1CC[C@@](C(=O)N2CCc3ncc(C(F)(F)F)cc3C2)(C(C)C)C1 | – | inactive | inactive | inactive | – | – | inactive | inactive | -6.53% | inactive | inactive | – | – | –
3 | NCc1c[nH]c(=S)n1C1CCc2c(F)cc(F)cc2C1 (stereo unspecified) | -1.6% | inactive | inactive | – | inactive | inactive | inactive | – | – | – | – | -6.7% | – | –
4 | CC(C)CNC(=O)/C=C/CCCCc1ccc2c(c1)OCO2 | -4.34% | inactive | inactive | – | – | inactive | inactive | – | -0.808% | – | – | 4.53% | – | –
5 | Cc1c(N2C(=O)c3ccc(C(=O)O)cc3C2=O)c(=O)n(-c2ccccc2)n1C | – | inactive | inactive | inactive | inactive | inactive | inactive | inactive | – | – | – | – | – | –
6 | Cc1[nH]cnc1C1CCN(c2nc3cccc4c3n2CCC4=O)CC1 | – | inactive | inactive | – | inactive | inactive | inactive | inactive | – | – | – | 2.43% | – | –
7 | CCOC(=O)c1ccc(N(C)c2csc(-c3ccccc3)n2)cc1 | 4.84% | inactive | inactive | – | inactive | inactive | inactive | – | – | – | – | 0.515% | – | –
8 | COC1CCCC/C(C)=C/C2C=C(C)C(C)C3C(CC(C)C)NC(=O)C23C(=O)C1 (stereo unspecified) | – | inactive | inactive | – | inactive | inactive [at 17.4 µM] | inactive | inactive | – | – | – | 5.18% | – | –
9 | C/C=C/C=C/C=C/C(=O)O[C@@H]1[C@@H](OC)C2=C(C(=O)N(C(C)C(=O)O)C2)[C@@]2(C)CCCC(C)(C)[C@H]12 (stereo partly specified) | -1.32% | inactive | inactive | – | – | inactive [at 17.4 µM] | inactive | – | 0.76% | – | – | 5.59% | – | –
10 | Cc1ncc([N+](=O)[O-])n1CC(O)CN1CCOCC1 (stereo unspecified) | – | inactive | inactive | inactive | inactive | inactive | inactive | inactive | – | – | – | – | – | –
11 | O=C(c1ccccn1)c1cnn2c(-c3ccncc3)ccnc12 | 3% | inactive | inactive | – | – | inactive | inactive | – | 1.02% | – | – | -2.39% | – | –
12 | CC1(C)CC2C(O)C3=C(CC(C)(O)C2C1)C(=O)OC3O (stereo unspecified) | -0.0685% | inactive | inactive | – | inactive | inactive | inactive | – | – | – | – | 5.32% | – | –
13 | COc1cc(C2Oc3c(OC)cc(/C=C/C(=O)OC[C@H]4O[C@@H](OC(C)(C)C(=O)O)[C@H](O)[C@@H](O)[C@@H]4O)cc3C2CO)ccc1O (stereo partly specified) | – | inactive | inactive | – | – | inactive [at 17.4 µM] | inactive | inactive | 1.11% | – | – | 0.492% | – | –
14 | C=C1CC2(C(=O)O)CC1CCC2C1(C)CCCC2(C)C(=O)OC(O)C21 (stereo unspecified) | -12.2% | inactive | inactive | inactive | – | inactive | inactive | – | 0.0241% | – | – | – | – | –
15 | C[C@@H]1O[C@@H](OC[C@H]2O[C@@H](OCC3CCC4CC3C4(C)C)[C@H](O)[C@@H](O)[C@@H]2O)[C@H](O)[C@H](O)[C@H]1O (stereo partly specified) | -0.807% | inactive | inactive | – | – | inactive [at 17.4 µM] | inactive | – | -1.43% | – | – | 6.44% | – | –
16 | CC(=O)OC[C@]12[C@H](OC(C)=O)C(=O)[C@@H]3[C@@H](OC(C)=O)[C@@]14O[C@@]3(C)COC(=O)c1cccnc1[C@@H](C)[C@H](C)C(=O)O[C@@H]([C@H](OC(C)=O)[C@@H]2OC(C)=O)[C@]4(C)O | 2.64% | inactive | inactive | inactive | – | inactive [at 17.4 µM] | inactive | – | -8.22% | – | – | – | – | –
17 | C[C@@H]1CC[C@H]2C(C)(C)[C@H](O)[C@H](O)C[C@]2(C)[C@@]12Cc1c(O)cc3c(c1O2)CNC3=O | – | inactive | inactive | inactive | – | inactive | inactive | inactive | 3.46% | – | – | – | – | –
18 | C=C1CCC2(OC1)OC1CC3C4CC=C5CC(O)CC(O[C@@H]6OC[C@@H](O)[C@H](O)[C@H]6O)C5(C)C4CCC3(C)C1(O)C2C (stereo partly specified) | – | inactive | inactive | – | inactive | inactive [at 17.4 µM] | inactive | inactive | – | – | – | -0.359% | – | –

Row | Compound | max response [1] | outcome [2] | outcome [3] | outcome [4] | outcome [5] | outcome [6, 8] | Potency [7] | outcome [1] | max response [5] | outcome ([6]; at 17.4 µM (top of the series)) | outcome ([6]; at 44.8 µM (top of the series)) | max response [4] | Potency [1] | outcome [7]
19 | C=C1CCC(OC(C)=O)C2(C)CC3(O)OC(=O)C(C)=C3CC12 (stereo unspecified) | -6.35% | inactive | inactive | – | – | inactive | inactive | – | -2.74% | – | – | 4.81% | – | –
20 | COc1ccc(C(OC2OC(CO)C(O)C(O)C2O)C(C)O)cc1 (stereo unspecified) | -9.11% | inactive | inactive | – | inactive | inactive | inactive | – | – | – | – | 5.57% | – | –
21 | C=C1C(OC(C)=O)C(=O)C2C(C)(C)C(OC(C)=O)CCC2(C)C1CC(OC(C)=O)/C(C)=C/COC(C)=O (stereo unspecified) | 0.124% | inactive | inactive | – | inactive | inactive [at 17.4 µM] | inactive | – | – | – | – | -4.48% | – | –
22 | CC(=O)NCCCCn1c2c(c3ccccc31)C(=O)NCC2 | 4.55% | inactive | inactive | inactive | inactive | inactive | inactive | – | – | – | – | – | – | –
23 | OC[C@H]1O[C@@H](Oc2ccc3c(c2)OC[C@H]2c4cc5c(cc4O[C@@H]32)OCO5)[C@H](O)[C@@H](O)[C@@H]1O | -1.83% | inactive | inactive | inactive | – | inactive [at 17.4 µM] | inactive | – | 0.631% | – | – | – | – | –
24 | CC(C)c1nc(N(C)S(C)(=O)=O)nc(-c2ccc(F)cc2)c1/C=C/[C@@H](O)C[C@@H](O)CC(=O)O | – | inactive | inactive | inactive | – | inactive | inactive | – | 0.504% | – | – | – | 16.4 µM (active) | –
25 | C[C@]1(OC(=O)/C=C/c2ccccc2)C[C@H](O)[C@]2(O)C=CO[C@@H](O[C@@H]3O[C@H](CO)[C@@H](O)[C@H](O)[C@H]3O)C12 (stereo partly specified) | – | inactive | inactive | – | inactive | inactive [at 17.4 µM] | inactive | inactive | – | – | – | 4.61% | – | –
26 | Cc1nn(C)c(COc2ccc(N3CCN(S(=O)(=O)N(C)C)CC3)cc2)c1-c1cccc2c(CCCOc3cccc4ccccc34)c(C(=O)O)n(CCN3CCOCC3)c12 | -5.39% and -9.48% | inactive | inactive | – | – | inactive | inactive | – | -0.0408% | – | – | 3.5% | – | –
27 | CC1(C)CC2C3=CCC4C5(C)CCC(OC6OC(C(=O)O)C(O)C(O)C6OC6OC(CO)C(O)C(O)C6OC6OC(CO)C(O)C(O)C6O)C(C)(CO)C5CCC4(C)C3(C)CCC2(C)C(OC2OCC(O)C(OC3OC(CO)C(O)C(O)C3O)C2O)C1O (stereo unspecified) | 2.95% | inactive | inactive | – | – | inactive [at 9.27 µM] | – | – | -17.3% | – | – | 5.61% | – | inactive [at 9.27 µM]
28 | O=C(O)c1cc(O[C@@H]2O[C@H](CO[C@@H]3OC[C@@H](O)[C@H](O)[C@H]3O)[C@@H](O)[C@H](O)[C@H]2O)c2ccccc2c1O | 3.92% | inactive | inactive | inactive | – | inactive [at 17.4 µM] | inactive | – | -7.85% | – | – | – | – | –
29 | O=C(c1ccc(NS(=O)(=O)c2cccc3cccnc23)cc1)N1CCN(CC2CC2)CC1 | -4.28% | inactive | inactive | – | – | inactive | inactive | – | 0.212% | – | – | -0.69% | – | –
30 | C1CCN2CC3C[C@@H](CN4CCCC[C@@H]34)[C@H]2C1 | 3.38% | inactive | inactive | – | – | inactive | inactive | – | -1.12% | – | – | 5.45% | – | –
31 | COc1ccccc1[C@@H]1C2=C(CC(C)(C)CC2=O)Nc2n[nH]c(C(F)(F)F)c21 | 3.92% | inactive | inactive | inactive | inactive | inactive | inactive | – | – | – | – | – | – | –
32 | CN1CC[C@@H](NC(=O)Nc2ccc(C#N)cc2)C[C@@H]1c1nc2ccccc2[nH]1 | -0.913% | inactive | inactive | – | – | inactive | inactive | – | 4.24% | – | – | -8.77% | – | –
33 | CC(C)=CCc1ccc(Oc2c(O)cc(C)cc2CO)c(C(=O)O)c1O | -1.26% | inactive | inactive | inactive | inactive | inactive | inactive | – | – | – | – | – | – | –
34 | C/C(=C/CO)CC[C@@H]1[C@@]2(C)CCC[C@](C)(C(=O)O)C2CC[C@@]1(C)O (stereo partly specified) | 2.67% | inactive | inactive | – | – | inactive | inactive | – | -1.08% | – | – | 3.08% | – | –
35 | CCS(=O)(=O)N1CCC([C@@H](C)n2c(C)c(C(=O)NCc3c(OC)cc(C)[nH]c3=O)c3ccccc32)CC1 | – | inactive | inactive | – | inactive | inactive | inactive | inactive | – | – | – | 9.76% | – | –
